Screen size: about 320,000 compounds; about 200 (0.062%) were called active. Roughly 6% stayed inconclusive and do not appear here. The call rests on the fitted dose curve; in most records, active means well fitted activation curve with a large enough effect; inconclusive means small, poorly fitted or top-dose-only effect; inactive means no such curve, though single readings can be large or run the other way. The list comes from a sample in which actives are over-represented; it also holds similar structures and randomly drawn compounds. Where a call stands in place of a potency, no number is given.
Assay: qHTS assay for re-activators of p53 using a Luc reporter; further: nearly all actives have a fitted effect of over 45% in size
Conditions: H1299 p53-A138V BP100-luciferase reporter, luminescence, 24 h; series mostly up to 92.2 µM
Text: The p53 tumor suppressor plays a key role in suppression of tumorigenesis and in human carcinogenesis. It is frequently found inactivated in human cancers, mainly by point mutation. These point mutations are found in a wide variety of human cancers and a majority of them affect the DNA binding domain of the protein. The point mutations either alter native p53 conformation or abolish DNA contact. Additionally, cancer cells with p53 mutations are more resistant to chemo-radiation therapies. In order to find activators to reactivate this important protein, a cell-based screen for p53-dependent luciferase-reporter expression was developed. A p53-null H1299 lung cancer cell line was stably co-transfected with a temperature sensitive p53 mutant, p53-A138V, and a p53-responsive BP100-luciferase reporter. This cell model has previously been characterized in a gene chip profiling experiment for p53 activation. By lowering the culture temperature from 37 deg C (mutant p53 conformation) to 32 deg C (w.t. p53 conformation), a 30-60 fold increase in activation of luciferase activity is observed. At assay temperate, 37 deg C, basal reporter expression is very low and after the addition of detection reagent, a luminescent read-out is carried out. NIH Chemical Genomics Center [NCGC] NIH Molecular Libraries Probe Production Centers Network [MLPCN] MLPCN Grant: DA031088-01A1 Assay Provider (PI): Yi Sung, University of Michigan at Ann Arbor
5ul of 1000 cells per well are dispensed in all wells except column 4, into white solid-bottom TC-treated Kalypsys plates. The cells are kept in Opti-MEM and supplemented with 10% FBS and dispensed using a Multidrop (Thermo). Then using the Kalypsys pin-tool, 23nl of compounds are pinned. The compounds are starting concentration at 10mM, with 1:5 dilution, 4 points, and the control compound nocodazole is pinned in column 1 at 25mM, 1:3 dilution, in duplicate, 25mM nocodazole is pinned in column 2. Please note, all concentrations are working concentrations. 5ul of 1pM purified luciferase enzyme is dispensed using the Kalypsys dispenser in column 4. Plates are incubated for 24 hrs at 37 deg C, 5% CO2, and 95% humidity. Then 4ul of the detection reagent Amplite (ABD Bioquest) is added using the Kalypsys dispenser. Plates are incubated for 10 min at ambient room temperature and are then read on the ViewLux (Perkin Elmer) using a clear filter for a luminescent read-out.
In the case of `O=C1CCC/C=C/C[C@@H](CC(=O)N(CCO)Cc2ccccc2)C(=O)NC[C@H](c2ccccc2)O1`, the Potency was “inactive”.
With `CC(=NNC(=O)c1ccc2nc[nH]c2c1)c1ccc(Br)cc1` the Potency was “inactive”.
For `CSc1ccc(/C=N\NC(=O)CC(=O)NC(C)C)cc1`, the Potency was “inactive”.
In the case of `CCCc1nc2ccccc2c(C(=O)OCC(=O)c2ccc3c(c2)NC(=O)CO3)c1CC`, the Potency was “inactive”.
With `COC(=O)[C@]1(C)N[C@H](CN(C)C(=O)c2ccc(C(C)(C)C)cc2)[C@@H]2C(=O)N(C)C(=O)[C@@H]21` the Potency was “inactive”.
With `COc1ccccc1-c1nnc2n1N=C(c1ccc(OC(F)F)c(OCC3CC3)c1)CS2` the Potency was “inactive”.
With `C/C(=N\Nc1ncc(Cl)cc1Cl)c1cccs1` the Potency was “inactive”.
With `Cc1ccc(C(=O)COC(=O)c2cccc(N3C(=O)c4c(C)nc5ccccc5c4C3=O)c2)cc1C` the Potency was 35.5 µM (active).
With `C=CCC[C@@H](Cc1ccc(F)cc1)C(=O)OC[C@@H](C)NC(=O)[C@H](CC=C)CC(=O)N(CCO)Cc1ccccc1` the Potency was “inactive”.
In the case of `O=C(CSc1nc(-c2ccccc2)cs1)Nc1cccc([N+](=O)[O-])c1`, the Potency was 35.5 µM (active).
With `CC(C)(C)OC(=O)C[C@H]1C/C=C\C[C@@H](CC(=O)N[C@H](CO)Cc2ccccc2)C(=O)NC[C@@H](c2ccccc2)OC1=O` the Potency was “inactive”.
For `Cc1ccc(CNC(=O)Cn2cnc3c(NCc4ccccc4)ncnc32)o1`, the Potency was “inactive”.
In the case of `COc1ccc(C(C(O)C(=O)c2c[nH]c3ccccc23)N2CCN(c3ccccc3)CC2)cc1` (stereo unspecified), the Potency was “inactive”.
For `COCCN(CCOC)S(=O)(=O)NC[C@H]1O[C@@H](n2cnc3c(N)ncnc32)[C@H](O)[C@@H]1O`, the Potency was “inactive”.
With `Cc1cc(N)n2nc(-c3ccc(C(C)(C)C)cc3)cc2n1` the Potency was 11.2 µM (active).
For `O=C(Cn1cc(C(F)(F)F)ccc1=O)Nc1ccc2c(c1)OCCO2`, the Potency was “inactive”.
With `COc1cc(NC(=O)c2[nH]cnc2C(N)=O)cc(C(=O)Nc2cccc(C(F)(F)F)c2)c1` the Potency was “inactive”.
In the case of `Nc1ncnc2c1ncn2[C@@H]1O[C@H](CNS(=O)(=O)c2ccc(-c3ccno3)s2)[C@@H](O)[C@H]1O`, the Potency was “inactive”.
With `CC(C)c1cc(C(=O)N/N=C/C(Br)=C/c2ccccc2)n[nH]1` the Potency was “inactive”.
With `CN(c1ccccc1)S(=O)(=O)c1cc(C(=O)N2CCN(c3ncccn3)CC2)ccc1Cl` the Potency was “inactive”.
With `Oc1ccc(/C=N/Nc2ccc(C(F)(F)F)cn2)cc1O` the Potency was “inactive”.
For `CCOC(=O)C1=C(C)N(C[C@@H]2CC[C@@H](Cc3ccc(-c4ccccc4)cc3)O2)C(=O)NC1c1ccc([N+](=O)[O-])cc1` (stereo partly specified), the Potency was “inactive”.
With `COc1ccc(CNc2nc(NCc3ccc(OC)cc3)c3ncn(C4CCCC4)c3n2)cc1` the Potency was “inactive”.
For `C=CCC[C@H](Cc1ccc(F)cc1)C(=O)OC[C@@H](NC(=O)[C@@H](CC=C)CC(=O)N[C@H](CO)Cc1ccccc1)C(C)(C)C`, the Potency was “inactive”.
In the case of `Cc1ccc(NC(=O)C2CCC(C(C)(C)C)CC2)cc1S(=O)(=O)N1CCOCC1` (stereo unspecified), the Potency was “inactive”.
With `O=C(CCc1ccc(S(=O)(=O)N2CCOCC2)cc1)OCC(=O)c1ccc(Br)cc1` the Potency was “inactive”.
For `COc1ccc(CNC(=O)C[C@H]2C[C@H](C(=O)N3CCOCC3)[C@@]3(C)c4[nH]c5cc(CCC(=O)N(C)C)ccc5c4CCN3C2=O)cc1OC`, the Potency was “inactive”.
In the case of `CCN(CC)c1ccc(C(=O)N/N=C(\C)c2cccc(OC)c2)cc1`, the Potency was “inactive”.
For `CN=C(Nc1cccc(S(=O)(=O)N2CCOCC2)c1)c1ccccc1`, the Potency was “inactive”.
For `COc1cc(C2CC(=O)Oc3cc(OC)c(OC)c(OC)c32)cc(OC)c1OC` (stereo unspecified), the Potency was “inactive”.
In the case of `Cc1cc(C(=O)NNC(=O)c2ccccc2O)c(C)o1`, the Potency was “inactive”.
In the case of `O=C(CCc1nc2ccccc2c(=O)[nH]1)OCC(=O)c1cccc(Cl)c1`, the Potency was “inactive”.
For `CN(Cc1ccc(CNC[C@H]2O[C@@H](n3cnc4c(N)ncnc43)[C@H](O)[C@@H]2O)o1)S(C)(=O)=O`, the Potency was “inactive”.
In the case of `CC(C)n1cnc2c(NCc3ccccc3)cc(OCC3CCN(C)CC3)cc21`, the Potency was “inactive”.
In the case of `CC[C@]1(C(=O)OC)[C@H]2C(=O)N(Cc3ccccc3)C(=O)[C@H]2[C@H]2CN=C(SCc3ccc(C#N)cc3)N21`, the Potency was “inactive”.
For `CC(C)(C)OC(=O)C[C@@H]1C/C=C\C[C@H](CC(=O)N[C@@H](CO)Cc2ccccc2)C(=O)N[C@H](Cc2ccccc2)COC1=O`, the Potency was “inactive”.
For `CC1O[C@@H](OC2C(O)C(C)O[C@H](OC(=O)[C@]34CCC(C)(C)C[C@H]3C3=CCC5[C@@]6(C)CC(O)C(O[C@@H]7OC(CO)C(O)[C@@H](O)[C@@H]7O)[C@@](C)(C(=O)O)C6CC[C@@]5(C)[C@]3(CO)CC4)C2O[C@H]2OC(C)[C@@H](O[C@@H]3OCC(O[C@@H]4OC(CO)C(O)[C@H](O)C4O)[C@@H](O)[C@@H]3O)[C@H](O)C2O)C(O)C(O)C1O` (stereo partly specified), the Potency was “inactive”.
For `CC[C@@H]1CCCCc2ccccc2[C@@H](C(=O)C[C@H](O)CC(C)=O)OC1=O`, the Potency was “inactive”.
With `COc1ccc(-c2nc3cc(C)ccn3c2NC2CCCCC2)cc1SC1CCCCC1` the Potency was “inactive”.
With `Cc1cccc(NC(=O)c2ccc(S(=O)(=O)N(C)c3ccccc3)cc2)n1` the Potency was “inactive”.
In the case of `C=CCC[C@H](Cc1ccc(F)cc1)C(=O)OC[C@@H](Cc1c[nH]c2ccccc12)NC(=O)[C@H](CC=C)CC(=O)N[C@H](CO)Cc1ccccc1`, the Potency was “inactive”.
With `Brc1ccc(-c2noc(-c3ccccc3)n2)o1` the Potency was “inactive”.
For `COc1ccc2nc3n(c(=O)c2c1)-c1cc(C)ccc1C(=O)NC3Cc1ccc(O)cc1` (stereo unspecified), the Potency was “inactive”.
For `CC[C@@H](C)[C@@H]1CN([C@@H](C)CN2CCC[C@H]2CN2C(N)=NC[C@H]2C(C)C)C(=N)N1CCc1ccc(Cl)c(Cl)c1`, the Potency was “inactive”.
In the case of `Cc1noc(C)c1NC(=O)Nc1ccc2c(c1)C(=O)N([C@H](C)CO)C[C@H](C)[C@@H](CN(C)C(=O)Nc1ccc(C(F)(F)F)cc1)O2`, the Potency was “inactive”.
In the case of `C#CCOCCOCCOCCNc1nc(N2CCN(C(=O)[C@H](CCCN=C(N)N)n3cc(C(N)[C@@H](C)CC)nn3)CC2)nc(N2CCN(C(=O)[C@H](CO)n3cc([C@@H](N)C(C)C)nn3)CC2)n1` (stereo partly specified), the Potency was “inactive”.
For `CCCN=C1N(C)C[C@@H]2[C@@H]3C(=O)N(Cc4ccccc4)C(=O)[C@@H]3[C@](C)(C(=O)OC)N12`, the Potency was “inactive”.
For `Oc1ccccc1-c1cc(-c2ccc(Cl)cc2)n[nH]1`, the Potency was 2.82 µM (active).
In the case of `O=C(COC(=O)c1cccc(Cl)c1)NC(=O)NCc1ccccc1`, the Potency was “inactive”.
In the case of `CCCc1cc(=O)[nH]c(SCC(=O)Nc2ccc(C(=O)Nc3ccccc3OC)cc2)n1`, the Potency was “inactive”.
In the case of `O=S(=O)(c1cccs1)N1CCN(CCOc2ccccc2)CC1`, the Potency was “inactive”.
Potency means the concentration at half of the fitted maximal effect.
